From PubChem BioAssay AID588835 (The Scripps Research Institute Molecular Screening Center, 2011) come the findings set out here.

This assay deals with Prolyl endopeptidase (Mus musculus) (UniProt Q9QUR6). The assay is described as follows: in situ PREP and ABHD6 off-target inhibition, dose response, selectivity assay for PME-1 inhibitor project, cell-based, fluorescence, gel-based ABPP (AID 588835). The conditions noted are these: in situ gel-based competitive ABPP; series mostly up to 10 µM.

The source made the active and inactive calls. The rule behind the calls is not given here.

Chain of Prolyl endopeptidase (Mus musculus) (Q9QUR6 whole entry, looked up): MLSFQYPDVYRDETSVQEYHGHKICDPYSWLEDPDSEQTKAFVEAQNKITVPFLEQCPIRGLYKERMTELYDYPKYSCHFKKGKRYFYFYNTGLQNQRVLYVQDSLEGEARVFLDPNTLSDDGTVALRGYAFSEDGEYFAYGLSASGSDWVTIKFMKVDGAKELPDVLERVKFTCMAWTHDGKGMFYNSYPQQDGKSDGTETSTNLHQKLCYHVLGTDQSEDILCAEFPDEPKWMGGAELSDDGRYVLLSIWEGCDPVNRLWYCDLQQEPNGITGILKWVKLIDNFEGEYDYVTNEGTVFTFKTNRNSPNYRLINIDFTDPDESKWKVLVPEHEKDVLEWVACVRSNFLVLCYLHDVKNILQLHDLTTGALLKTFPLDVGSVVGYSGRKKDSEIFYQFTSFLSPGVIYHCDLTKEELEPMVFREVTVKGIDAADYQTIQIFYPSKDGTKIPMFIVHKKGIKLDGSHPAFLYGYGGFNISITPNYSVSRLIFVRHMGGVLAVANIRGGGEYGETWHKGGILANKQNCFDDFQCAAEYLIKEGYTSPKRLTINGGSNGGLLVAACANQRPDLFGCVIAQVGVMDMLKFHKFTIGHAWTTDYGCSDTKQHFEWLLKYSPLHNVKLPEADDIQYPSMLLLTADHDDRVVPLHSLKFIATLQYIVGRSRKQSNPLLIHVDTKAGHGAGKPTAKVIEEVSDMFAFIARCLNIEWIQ

Take `CC[C@@]1(c2ccc(C)cc2)C(=O)N(C(=O)OC(C)C)N1C(=O)OC(C)C`: the outcome was inactive.
